This is a sample that favours compounds with a hit; in the whole collection about 8% have one here.
MCF10A rerep – A quantitative high throughput screen for small molecules that induce DNA re-replication in MCF 10a normal breast cells; Potency, µM (top dose mostly 46.1 µM), without a hit: at the top dose activity, positive = re-replication, usual class: activators; MCF 10A DNA re-replication, Hoechst nuclear intensity, 48 h; 2.9% of 350,000 active; further: % of control where 0% means no effect; nearly all actives have a fitted effect of over 50% in size
SW480 rerep – A quantitative high throughput screen for small molecules that induce DNA re-replication in SW480 colon adenocarcinoma cells. SW480 DNA re-replication, Hoechst DNA content imaging, 48 h. Potency, µM (titrated, usually from 46.1 µM), for the others: at the highest dose re-replication activation, hits mostly activators. 1.8% of 340,000 active; further: % of control where 0% means no effect; nearly all actives have a fitted effect of over 55% in size
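Quantitative HTS format with DMSO vehicle controls; 48 hr drug incubation at 37 C, then 40 min Hoechst staining and scanning imager measurement at 405 nm excitation.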
HT1080 IDH1KD tx – qHTS for induction of synthetic lethality in tumor cells producing 2HG: qHTS for the HT-1080-IDH1KD cell line. HT-1080 IDH1 knockdown viability, ATP luminescence, 48 h. Potency, µM (doses to about 46.1 µM), inactives show top-dose activity, negative = toxicity, usual class: cytotoxic. 2% of 360,000 active. AID 686971, 2013;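 further: 0% = DMSO wells and -100% = cell-free medium wells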
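In this qHTS, HT-1080 cells depleted of IDH1 are exposed for 48 h at 37 °C to compound titrations. Toxicity is scored from CellTiter-Glo luminescence, with DMSO as full viability and medium alone as none.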
HT1080NT lethal – qHTS for induction of synthetic lethality in tumor cells producing 2HG: qHTS for the HT-1080-NT fibrosarcoma cell line; HT-1080-NT fibrosarcoma viability, CellTiter-Glo ATP luminescence, 48 h; Potency, µM (highest dose often 46.1 µM), inactives show top-dose activity, negative = less viability, usual class: cytotoxic; 1.6% of 360,000 active; AID 686970, 2013;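 further: NT is the 2HG producing partner of a matched IDH1 knockdown line; 0% = DMSO-treated cells and -100% = media-only wells without cells; nearly all actives have a fitted effect of over 55% in size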
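750 cells/well, RPMI + 5% FBS; 2 h settle, compound pin-transfer, 48 h at 37 degrees C. CellTiter-Glo 10 min RT, luminescence. Normalized to DMSO and media-only wells.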
KB-V1 cytotox – qHTS assay for MDR1-selective chemotherapeutics: Primary screen using the drug-selected MDR subline cells KB-V1; KB-V1 MDR cells viability, CellTiter-Glo, 72 h; Potency, µM (series often up to 46.1 µM), actives largely listed as cytotoxic; 3.4% of 400,000 active; further: on the % scale 0 is the no-effect control and ±100 the full control effect; nearly all actives have a fitted effect of over 60% in size
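In this primary screen, KB-V1 cells overexpressing P-gp are incubated with library compounds (lowest to highest concentration) for 72 h at 37 degrees C before a luminescent ATP viability read.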
KB-3-1 tox – qHTS assay for MDR1-selective chemotherapeutics: Primary screen using the parental adenocarcinoma cell KB-3-1; Potency, µM (highest dose often 46.1 µM), usual class: cytotoxic; AID 1347075, 2019; KB-3-1 viability, CellTiter-Glo ATP luminescence, 72 h; 1.4% of 400,000 active; further: on the % scale 0 is the no-effect control and ±100 the full control effect; nearly all actives have a fitted effect of over 60% in size
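Cells are dispensed, compounds pinned in, plates held at 37 °C for 72 h, then CellTiter-Glo is added and luminescence read after 10 minutes. Cell line: parental KB-3-1 in phenol-red-free DMEM, 10% FBS.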
The depositor's hits bear a star; i = inactive; ? = inconclusive; nt = not tested or not shown; ! = not confirmed by another sample; [ ] = another dose, or the depositor's remark. The call rests on the fitted dose curve; in most records, active means well fitted curve in the direction sought with a large enough effect; inconclusive means small, poorly fitted or top-dose-only effect, or another doubt; inactive means no such curve, though single readings can be large; an effect the other way counts as inactive or inconclusive. Potency means the concentration at half of the fitted maximal effect.

SMILES	MCF10A rerep	SW480 rerep	HT1080 IDH1KD tx	HT1080NT lethal	KB-V1 cytotox	KB-3-1 tox
COc1ccc2c(c1OC)CN1CCc3cc4c(cc3[C@@H]1[C@@H]2O)OCO4	14%	-5%	11%	0%	i	i
CCN(CC)CCNC(=O)c1nn(C)c2c1CS(=O)(=O)c1ccccc1-2	nt	nt	nt	nt	i	i
CCN1C(=O)N[C@@H](c2ccccc2)[C@H](C(=O)OC)[C@H]1C	1%	-7%	2%	19%	i	i
Clc1cccc(Nc2nc(-c3ccncc3)cs2)c1	?	15µM*	?	-5%	?	?
CN(c1ccc(C(=O)Nc2cccc(O)c2)cc1)S(=O)(=O)c1ccccc1	-3%	2%	0%	-10%	nt	nt
Cc1ccc(-n2[nH]c(C)c(C=Nc3ccc(C)cn3)c2=O)cc1	-1%	-4%	0%	7.9µM*	?	?
CCOc1ccccc1NC(=O)c1ccccc1NC(=O)c1ccco1	29%	?	-7%	-7%	i	i
COc1cccc(/C=C2\SC(=S)N(CCC(=O)NC3C=CS(=O)(=O)C3)C2=O)c1 (centres undefined)	?	?	?	16µM*	i	?
CCN(CC)CCOC(=O)C1(c2ccc(OC)c(OC)c2)CCCC1	-2%	-8%	-7%	-15%	21µM*	i
O=C(NC(C(=O)N/N=C/c1c2ccccc2cc2ccccc12)c1n[nH]c(=O)c2ccccc12)c1ccccc1 (centres undefined)	2.1µM*	8.2µM*	-4%	-3%	i	i
COc1ccc(C(=O)NNC2=C(C(=O)C(F)(F)F)CCC2)cc1	?	?	?	-29%	?	?
O=S1(=O)OC(c2ccc(O)cc2)(c2ccc(O)cc2)c2ccccc21	5%	-5%	nt	nt	nt	nt
COc1ccc(CC(=O)NCC2(N3CCCCC3)CCCCC2)cc1	?	23µM*	-1%	-3%	i	i
CCOc1cc(C(=O)Nc2cc(C)ccn2)cc(OCC)c1OCC	?	16%	-23%	-17%	i	?
COc1cc2c(NC3CCN(C)CC3)nc(N3CCCN(C)CC3)nc2cc1OCC1CCCCN1 (centres undefined)	nt	nt	nt	nt	i	?
Cc1cccc(CN2C(=O)c3ccccc3Sc3ccc(C(=O)N4CCCC4)cc32)c1	nt	nt	nt	nt	i	?
Cc1ccc(-n2c(C)c3c(C)nnc(C)c3c2C)cc1N	0%	-2%	2%	0%	i	i
CC(C)(C)NC(=O)NC(=O)CSc1ncc(C(F)(F)F)cc1Cl	-2%	2%	-4%	10%	13µM*	i
Cc1ccc(C)c(CN2C(=O)CSc3ccc(C(=O)NCc4ccc(F)cc4)cc32)c1	nt	nt	nt	nt	i	i
Cc1ccc(NC(=O)CN2C(=O)CSc3ccc(S(=O)(=O)N(C)C)cc32)c(C)c1	nt	nt	nt	nt	i	i
COc1ccc(CCn2c(=O)c3cccnc3n(CC(=O)Nc3ccc(C)cc3C)c2=O)cc1OC	nt	nt	nt	nt	i	i
O=C(NCC1CCCO1)C(Cc1ccccc1)N1C(=O)C2C3C=CC(C4CC34)C2C1=O (centres undefined)	15µM*	?	-3%	9%	i	i
CCOC(=O)c1cc2c(=O)n3ccccc3nc2n(Cc2ccc(Cl)cc2)c1=N	1.6µM*	2.1µM*	3%	-1%	i	i
CCN(C(=O)c1cc2c(Cl)nc3ccccc3c2s1)c1cccc(Cl)c1	nt	nt	nt	nt	i	i
Cc1cc(C)cc(NC2=CC(c3cccc(F)c3)N(c3cc(C)cc(C)c3)C2=O)c1 (centres undefined)	nt	nt	nt	nt	i	i
SMILES	MCF10A rerep	SW480 rerep	HT1080 IDH1KD tx	HT1080NT lethal	KB-V1 cytotox	KB-3-1 tox
CCCCCCCCCCCC(=O)N(CCO)CCO	28%	10%	nt	nt	nt	nt
COc1ccc(NS(=O)(=O)c2cc3[nH]c(=O)c(=O)[nH]c3cc2C)cc1Cl	nt	nt	nt	nt	i	i
O=S(=O)(Nc1ccc(Cc2ccncc2)cc1)c1ccc(Br)s1	?	5%	-4%	?	15µM*	?
CCOc1ccccc1NC(=O)CSC1=Nc2ccccc2C2=NC(CC(=O)NCc3ccc4c(c3)OCO4)C(=O)N12 (centres undefined)	nt	nt	nt	nt	i	i
O=c1[nH]c(Nc2ccccc2)cc2cc(Br)ccc12	?	?	-23%	-12%	?	i
COC(=O)c1ccc(NC(=O)CSc2nc(=O)n(Cc3ccco3)c3c2CCC3)cc1	nt	nt	nt	nt	i	i
CCc1cccc(CC)c1NC(=O)CSc1nc2ccc(N3C(=O)C4C(C3=O)[C@H]3C=C[C@@H]4C3)cc2s1 (some centres undefined)	8%	2%	26µM*	2%	i	i
C[C@@H]1CC2[C@@H]3C[C@H](F)C4=CC(=O)C(Cl)=C[C@]4(C)[C@@]3(F)[C@H](O)C[C@]2(C)[C@@]1(O)C(=O)CO (some centres undefined)	26%	-2%	nt	nt	nt	nt
COc1ccccc1C(=O)NCCC(=O)Nc1nc2ccccc2[nH]1	-1%	-34%	-5%	-11%	i	i
O=C1c2cc([N+](=O)[O-])cc3cc([N+](=O)[O-])cc(c23)C(=O)N1c1ccccn1	?	21µM*	-15%	-3%	i	i
CNc1nc(Nc2ccc(Br)cc2)nc(N)c1[N+](=O)[O-]	?	-66%	?	?	?	0.73µM*
Cc1cc(C)c(NC(=O)CSc2nc(C)cc(C)c2C#N)c(C)c1	nt	nt	nt	nt	i	i
COc1ccc(-c2cc3ccccc3c(=O)o2)cc1	nt	nt	-1%	-2%	?	i
Cc1ccc(S(=O)(=O)c2cc3c(=O)n4ccccc4nc3n(C3CCCCC3)c2=N)cc1	-2%	3%	2%	-7%	i	i
O=C(c1cc(NC(=O)C23CC4CC(CC(C4)C2)C3)cc(NC(=O)C23CC4CC(CC(C4)C2)C3)c1)N1CCCCC1	13%	13µM*	-29%	-5%	?	?
O=[N+]([O-])c1ccc(-c2ccc(S(=O)(=O)NCCN3CCCC3)cc2)cc1	?	8%	?	18µM*	i	i
C=CCn1c(=O)c2ccccc2n2c(SCc3nnc(-c4ccccc4Br)o3)nnc12	23µM*	15%	-2%[9.24 µM]	-5%	i	i
